Inconclusive results are not listed. A number with no mark means an inactive call. The source made the active and inactive calls. The call rests on the fitted dose curve; in most records, active means well fitted curve in the direction sought with a large enough effect in the repeat runs; inconclusive means weak or mixed curves; inactive means no such curve, though single readings can be large; an effect the other way counts as inactive or inconclusive.
Further: nearly all actives have a fitted effect of over 50% in size.
On the % scale 0 is the no-effect control and ±100 the full control effect; potency means the concentration at half of the fitted maximal effect.

Sequence of Cytochrome P450 3A4 (Homo sapiens) (P08684 whole entry, looked up): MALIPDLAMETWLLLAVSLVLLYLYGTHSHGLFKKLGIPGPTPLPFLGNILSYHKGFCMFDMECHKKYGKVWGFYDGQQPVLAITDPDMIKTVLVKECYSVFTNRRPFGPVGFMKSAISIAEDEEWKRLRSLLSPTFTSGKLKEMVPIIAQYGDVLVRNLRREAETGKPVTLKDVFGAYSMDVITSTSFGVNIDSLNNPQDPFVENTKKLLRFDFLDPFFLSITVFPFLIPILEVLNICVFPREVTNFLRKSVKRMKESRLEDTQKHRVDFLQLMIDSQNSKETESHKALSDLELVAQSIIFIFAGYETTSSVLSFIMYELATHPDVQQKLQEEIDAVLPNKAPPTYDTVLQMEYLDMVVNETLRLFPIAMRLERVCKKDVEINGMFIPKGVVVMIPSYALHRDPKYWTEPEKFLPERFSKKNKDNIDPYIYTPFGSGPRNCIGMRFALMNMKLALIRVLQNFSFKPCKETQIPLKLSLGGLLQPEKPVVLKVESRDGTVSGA
Sequence of Voltage-gated inwardly rectifying potassium channel KCNH2 (Homo sapiens) (Q12809 whole entry, looked up): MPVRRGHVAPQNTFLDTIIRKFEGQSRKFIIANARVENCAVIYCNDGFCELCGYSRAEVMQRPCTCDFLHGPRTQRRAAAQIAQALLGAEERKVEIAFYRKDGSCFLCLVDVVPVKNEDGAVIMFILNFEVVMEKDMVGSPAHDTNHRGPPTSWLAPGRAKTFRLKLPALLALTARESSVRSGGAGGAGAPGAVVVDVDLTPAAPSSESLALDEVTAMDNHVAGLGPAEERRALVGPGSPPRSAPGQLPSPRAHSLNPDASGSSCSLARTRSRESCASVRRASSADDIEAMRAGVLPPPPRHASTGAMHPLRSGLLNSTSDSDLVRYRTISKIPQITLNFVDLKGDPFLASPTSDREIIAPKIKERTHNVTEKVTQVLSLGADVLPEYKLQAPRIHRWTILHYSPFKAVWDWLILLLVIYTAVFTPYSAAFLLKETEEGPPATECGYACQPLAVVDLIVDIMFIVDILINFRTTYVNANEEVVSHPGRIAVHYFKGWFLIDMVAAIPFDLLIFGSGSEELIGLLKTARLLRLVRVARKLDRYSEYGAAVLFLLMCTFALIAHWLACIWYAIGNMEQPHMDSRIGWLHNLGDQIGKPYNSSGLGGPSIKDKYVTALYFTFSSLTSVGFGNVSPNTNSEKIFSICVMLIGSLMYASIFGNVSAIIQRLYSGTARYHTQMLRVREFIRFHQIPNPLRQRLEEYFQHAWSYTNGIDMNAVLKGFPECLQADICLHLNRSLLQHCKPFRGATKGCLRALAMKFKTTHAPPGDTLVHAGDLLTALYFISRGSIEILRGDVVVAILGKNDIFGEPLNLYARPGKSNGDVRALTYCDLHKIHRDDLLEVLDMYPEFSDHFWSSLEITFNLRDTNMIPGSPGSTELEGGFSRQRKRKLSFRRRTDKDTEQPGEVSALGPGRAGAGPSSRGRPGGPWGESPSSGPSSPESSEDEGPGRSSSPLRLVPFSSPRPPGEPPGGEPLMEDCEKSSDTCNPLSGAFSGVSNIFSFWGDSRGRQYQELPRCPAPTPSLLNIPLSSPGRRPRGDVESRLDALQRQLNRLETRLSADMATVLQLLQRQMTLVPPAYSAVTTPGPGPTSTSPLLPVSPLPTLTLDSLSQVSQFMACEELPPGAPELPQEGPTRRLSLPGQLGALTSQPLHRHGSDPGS

One test deals with Voltage-gated inwardly rectifying potassium channel KCNH2 (Homo sapiens) (UniProt Q12809). Description: Human Ether-a-go-go-Related Gene (hERG) channel small molecule antagonists: fluorescence cell-based qHTS assay (AID 1671200).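 On activity change, negative = inhibition: hERG-expressing U2OS cells given a thallium stimulus after FluxOR II dye loading.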 Conditions: hERG-U2OS cells, FluxOR thallium flux fluorescence; series mostly up to 76.8 µM; activity change, negative = inhibition: at the top concentration. Summed up:
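Fluorescence at 540 nm emission (480 nm excitation) was recorded kinetically for 2 min at 1-second intervals once the thallium-containing stimulus reached cells previously loaded with FluxOR II dye.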
Turning to `Cc1ccc(C(C)(C)O)cc1`, the “activity change, negative = inhibition” value was 4.02%. The same measure, in the same setting: for `O=C=Nc1cccc(C(F)(F)F)c1` the value was -3.35%; for `Cc1cscn1`, -2.38%; for `CC(C)=CCC1C(=O)N(c2ccccc2)N(c2ccccc2)C1=O`, -2.3% [at 35.3 µM]. Still for that read-out and setting: the result for `O=[N+]([O-])c1cc(C2CCCCC2)c(O)c([N+](=O)[O-])c1` reads -17.8%.

With `CCCCN1CCCC1C(=O)Nc1c(C)cc(C)cc1C` (centres undefined), the “activity change, negative = inhibition” value was 1.19% [at 35.3 µM]. Same read-out and setting: the result for `C[C@H]1C[C@H](O)c2ccsc2S1(=O)=O` reads 8.21% [at 35.3 µM]; that for `C=C(C)[C@@H]1CCC2=CCC[C@@H](C)[C@]2(C)C1`, -9.77%. Still for that read-out and setting: the result for `Oc1cccc(Nc2ccccc2)c1` reads -14.8%. The same measure, in the same setting: the result for `CN1CC(=O)N2[C@H](c3ccc4c(c3)OCO4)c3[nH]c4ccccc4c3C[C@@H]2C1=O` reads 1.42% [at 35.3 µM]. As to `CC[N+](CC)(CCNC(=O)C(=O)NCC[N+](CC)(CC)Cc1ccccc1Cl)Cc1ccccc1Cl`, the “activity change, negative = inhibition” value was 6.63% [at 35.3 µM]. With `Oc1cccc(O)c1O`, the “activity change, negative = inhibition” value is 18.6%.

As to `CCCCN(CCCC)C(C(N)=O)c1ccc(OC)cc1` (centres undefined), the “activity change, negative = inhibition” value was -10.1% [at 35.3 µM]. Regarding `Cc1cc(C)c(N)cc1C`, the “activity change, negative = inhibition” value was 1.15%. As for `CN(C(=O)CN(CCO)CC(=O)N(C)C(C)(C)Cc1ccccc1)C(C)(C)Cc1ccccc1`, the “activity change, negative = inhibition” value is -20.9% [at 35.3 µM]. Still for that read-out and setting: the result for `CC=C(Cl)Cl` reads -0.66%; that for `CCCCCC[C@@H](O)C/C=C\CCCCCCCC(=O)OCC(O)CO` (some centres undefined), 1.23%. On the same count and under the same terms, for `O=C1c2ccccc2C(=O)c2c(O)c(O)cc(O)c21` the value was -5.54%. Regarding `O=C1c2ccccc2C(=O)N1CCc1noc(-c2ccc(CN3CCCCCC3)s2)n1`, the Potency is 20.1 µM (active). As to `OC[C@H]1O[C@@H](n2cnc3c(=S)nc[nH]c32)[C@H](O)[C@@H]1O`, the “activity change, negative = inhibition” value is 2.16% [at 35.3 µM]. The same measure, in the same setting: the result for `CC1(C)O[C@@H]2C[C@H]3[C@@H]4C[C@H](F)C5=CC(=O)C=C[C@]5(C)[C@H]4[C@@H](O)C[C@]3(C)[C@]2(C(=O)CO)O1` reads -1.5% [at 35.3 µM]; that for `C=C(C)CCCC(C)CCO` (centres undefined), 0.507%; that for `O=C1c2ccccc2C(=O)C1(O)O`, 4.66%.

In the case of `CC(=O)OCC[N+](C)(C)C`, the “activity change, negative = inhibition” value is -0.464% [at 35.3 µM]. Turning to `Clc1cc(Cl)nc(Cl)n1`, the “activity change, negative = inhibition” value is -1.78%. On to `CCOC(C)=O`, for which the “activity change, negative = inhibition” value was -3.02%. In the case of `C=CC(C)(CCC=C(C)C)OC(=O)CC(C)C` (centres undefined), the “activity change, negative = inhibition” value is -13.3%. Consider `O=C1Cc2cc(Cl)ccc2N1`, for which the “activity change, negative = inhibition” value was -7.24% [at 35.3 µM].

For `CC1CC(OC(=O)C(O)c2ccccc2)CC(C)(C)N1C` (centres undefined), the “activity change, negative = inhibition” value was -2.12% [at 35.3 µM].

Regarding `c1ccc2sc(SN(C3CCCCC3)C3CCCCC3)nc2c1`, the “activity change, negative = inhibition” value is 3.45%. On the same count and under the same terms, for `Brc1cc(Br)c(Oc2cc(Br)c(Br)cc2Br)cc1Br` the value was -16.9% [at 35.3 µM]; for `CN1C(=O)OC(C)(C)C1=O`, 5.26%. Regarding `O=C(/C=C/c1ccc(O)c(O)c1)O[C@@H]1C[C@@](OC(=O)/C=C/c2ccc(O)c(O)c2)(C(=O)O)C[C@@H](O)[C@@H]1O`, the “activity change, negative = inhibition” value was 1.31% [at 35.3 µM]. The same measure, in the same setting: for `C=C(C)C(=O)OCCCCCCCCCCCCC` the value was -4.16%; for `C/C=C(/C(=C/C)c1ccc(O)cc1)c1ccc(O)cc1`, 1.02% [at 35.3 µM]; for `CCN(CC)CCNC(=O)COc1ccc(OC)cc1`, -1.28% [at 35.3 µM]. With `c1ccc(C[n+]2cccc3ccccc32)cc1`, the “activity change, negative = inhibition” value is -2.16%.

On to `O=c1[nH]ncc2ccccc12`, for which the “activity change, negative = inhibition” value was 1.4%.

For a further test, the target named is Cytochrome P450 3A4 (Homo sapiens) (UniProt P08684). Description: Cytochrome P450 Family 3 Subfamily A Member 4 (CYP3A4) small molecule antagonists: luciferase reporter qHTS assay (AID 1671201). The following applies: P450-Glo CYP3A4 enzyme, luciferin luminescence, 1 h; series mostly up to 115 µM; activity change, negative = inhibition: at the top concentration. Put shortly:
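qHTS, 1536-well. CYP3A4 + proluciferin substrate, cpd 10 min RT → NADPH regen 1 h RT → detection reagent 20 min → luminescence (RLU). Ketoconazole positive control.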
Background: Reporter assays use an easily measured gene product as a stand-in for the process of interest.
As to `Cc1ccc(C(C)(C)O)cc1`, the “activity change, negative = inhibition” value was 7.47%. The same measure, in the same setting: the result for `O=C=Nc1cccc(C(F)(F)F)c1` reads 0.177%. As for `Cc1cscn1`, the “activity change, negative = inhibition” value is 8.36%. Same read-out and setting: for `C[C@@H]1CC(=O)NN=C1c1ccc(NN=C(C#N)C#N)cc1` the value was -21.4% [at 52.9 µM].

With `O=[N+]([O-])c1cc(C2CCCCC2)c(O)c([N+](=O)[O-])c1`, the “activity change, negative = inhibition” value is -5.94%. For `C[C@H]1C[C@H](O)c2ccsc2S1(=O)=O`, the “activity change, negative = inhibition” value was -1.15% [at 52.9 µM]. In the case of `C=C(C)[C@@H]1CCC2=CCC[C@@H](C)[C@]2(C)C1`, the Potency was 71 µM (active). The same measure, in the same setting: the result for `Oc1cccc(Nc2ccccc2)c1` reads 29.5 µM (active). For the compound `CC[N+](CC)(CCNC(=O)C(=O)NCC[N+](CC)(CC)Cc1ccccc1Cl)Cc1ccccc1Cl`, the “activity change, negative = inhibition” value is 6.67% [at 52.9 µM].

On to `Oc1cccc(O)c1O`, for which the “activity change, negative = inhibition” value is -24.9%. Consider `Cc1cc(C)c(N)cc1C`, for which the Potency was 35.5 µM (active). With `CC=C(Cl)Cl`, the “activity change, negative = inhibition” value was 3.66%. For the compound `O=C1c2ccccc2C(=O)c2c(O)c(O)cc(O)c21`, the “activity change, negative = inhibition” value is -19.8%.

For the compound `O=C1c2ccccc2C(=O)N1CCc1noc(-c2ccc(CN3CCCCCC3)s2)n1`, the Potency was 0.231 µM (active).

For the compound `OC[C@H]1O[C@@H](n2cnc3c(=S)nc[nH]c32)[C@H](O)[C@@H]1O`, the “activity change, negative = inhibition” value was 0.765% [at 52.9 µM].

Consider `CC1(C)O[C@@H]2C[C@H]3[C@@H]4C[C@H](F)C5=CC(=O)C=C[C@]5(C)[C@H]4[C@@H](O)C[C@]3(C)[C@]2(C(=O)CO)O1`, for which the Potency is 4.9 µM (active).

Consider `C=C(C)CCCC(C)CCO` (centres undefined), for which the Potency is 28.3 µM (active). For `O=C1c2ccccc2C(=O)C1(O)O`, the “activity change, negative = inhibition” value is 19.4%.

On to `CC(=O)OCC[N+](C)(C)C`, for which the “activity change, negative = inhibition” value is 2.13% [at 52.9 µM].

Take `C=CC(C)(CCC=C(C)C)OC(=O)CC(C)C` (centres undefined): the Potency was 35.6 µM (active).

Regarding `Brc1cc(Br)c(Oc2cc(Br)c(Br)cc2Br)cc1Br`, the “activity change, negative = inhibition” value is 12.6% [at 52.9 µM]. As for `CN1C(=O)OC(C)(C)C1=O`, the “activity change, negative = inhibition” value was 5.73%. Same read-out and setting: the result for `O=C(/C=C/c1ccc(O)c(O)c1)O[C@@H]1C[C@@](OC(=O)/C=C/c2ccc(O)c(O)c2)(C(=O)O)C[C@@H](O)[C@@H]1O` reads -16.8% [at 52.9 µM]. For the compound `C=C(C)C(=O)OCCCCCCCCCCCCC`, the Potency was 55.7 µM (active).

Turning to `CCN(CC)CCNC(=O)COc1ccc(OC)cc1`, the “activity change, negative = inhibition” value is 4.16% [at 52.9 µM]. In the case of `O=c1[nH]ncc2ccccc12`, the “activity change, negative = inhibition” value was 0.615%.

The values above are taken from PubChem BioAssay (Tox21).
